AMA1 RON2 block: AMA1-RON2 (P. falciparum) interaction inhibition | AlphaScreen AMA1-biotinylated RON2 peptide binding | Potency, µM (top dose mostly 58.2 µM), usual class: inhibitors | actives 0.2% (n = 360,000); also: nearly all actives have a fitted effect of over 45% in size
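AMA1 (3D7) with his tag at 25 nM final met compounds first, then biotinylated RON2 peptide at 25 nM; detection used donor plus acceptor beads, 10 µg/mL apiece, read by AlphaScreen after 30 min at room temperature.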
Pf growth 48h: inhibits P. falciparum growth in the first generation, 48 h; actives 5.9% (n = 310,000); Potency, µM (highest dose often 28.7 µM), usual class: inhibitors; P. falciparum luciferase growth in erythrocytes, 48 h
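Growth was read as firefly luciferase luminescence after a 48 h, 37 C, 5% CO2 exposure of compounds to reporter-bearing P. falciparum cultures (0.1% parasitemia, 2% hematocrit final) in Albumax-supplemented RPMI 1640.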
NS1 function inh: inhibitors of influenza NS1 protein function. actives 0.4% (n = 270,000). Potency, µM (doses to about 46.1 µM); calls by dose curve; also: actives are rising curves; nearly all actives have a fitted effect of over 50% in size
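S. cerevisiae expressing influenza A NS1, grown in glucose, washed, then diluted 1:100 into pH 6.0 -URA galactose medium with 23 nl compound. Growth recovery read as OD600; NS1-free strain serves as control.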
Sm TGR inh: S. mansoni TGR enzyme inhibition | Q962Y6 | purified TGR, DTNB reduction, TNB absorbance 405 nm | Potency, µM (top dose mostly 114 µM), hits mostly inhibitors | actives 3% (n = 360,000) | AID 485364; also: nearly all actives have a fitted effect of over 60% in size
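First, TGR (20 nM dispensed) and NADPH were mixed with compound. Second, a 15 min room-temperature incubation followed. Third, further NADPH and then DTNB were added to start the reaction. Finally, TNB absorbance was monitored kinetically.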
Pf growth 96h: P. falciparum growth inhibition at 96 hour, primary screen for plastid delayed-death inhibitors | Potency, µM (highest dose often 28.7 µM), hits mostly inhibitors | actives 6.9% (n = 320,000) | P. falciparum luciferase reporter growth, 96 h
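Cell-based qHTS: luciferase-tagged P. falciparum in erythrocytes (2% hematocrit, 0.05% parasitemia final) incubated with compounds for 96 hours, 37 C, 5% CO2; luciferase detection reagent then added and luminescence measured.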
Large screens that a line does not name were inactive. Most compounds without a hit are left out; they make up all but 11% or so of the library. Unless noted, calls follow the shape of the dose curve; as a rule, active = well fitted curve in the direction sought with a large enough effect; inconclusive = small, poorly fitted or top-dose-only effect, or another doubt; inactive = no such curve, though single readings can be large; an effect the other way counts as inactive or inconclusive.

Cc1cccc(C)c1NC(=O)NNC(=O)c1cc(C(C)(C)C)nn1Cc1ccccc1	Pf growth 48h inconclusive, Pf growth 96h inconclusive
O=C(CCC(=O)OCC(=O)c1ccc([N+](=O)[O-])cc1)Nc1ccccc1Cl	Pf growth 48h inconclusive, Pf growth 96h 13.1µM
CCC(C)(C)n1nnnc1C(C(C)C)N(Cc1cccnc1)Cc1ccco1 (stereo not given)	Pf growth 48h inconclusive (no result: Sm TGR inh)
Cc1c(NS(=O)(=O)c2ccc(N3CCCCC3)c([N+](=O)[O-])c2)c(=O)n(-c2ccccc2)n1C	none
CC(C)(C)n1nnnc1C(c1cccnc1)N(Cc1ccccc1)Cc1ccco1 (stereo not given)	Pf growth 48h 2.94µM, Pf growth 96h 1.85µM
CCCc1ccc2oc(C(=O)N(C)Cc3cnccn3)c(C)c2c1	Sm TGR inh inconclusive, Pf growth 96h 10.4µM
C[C@H](CO)N1C[C@H](C)[C@@H](CN(C)S(=O)(=O)c2ccccc2)OCc2cnnn2CCCC1=O	none (no result: Pf growth 48h, NS1 function inh, Sm TGR inh, Pf growth 96h)
COCCN(C(=O)CSc1n[nH]c(-c2ccccc2)n1)c1c(N)n(Cc2ccccc2)c(=O)[nH]c1=O	Pf growth 48h inconclusive (no result: NS1 function inh)
CC(C)(C)C(=O)C(Oc1ccc(Cl)cc1)n1ccnc1 (stereo not given)	Pf growth 96h 12µM (no result: AMA1 RON2 block, NS1 function inh, Sm TGR inh)
NNC(=O)c1c(O)c2cccc3c2n(c1=O)CCC3	Sm TGR inh 31.6µM
COc1ccc(C2C(C(=O)Nc3ccc(OC)c(OC)c3)c3ccccc3C(=O)N2C)cc1 (stereo not given)	Pf growth 48h inconclusive, Pf growth 96h inconclusive (no result: NS1 function inh)
CCOC(=O)c1c(C)[nH]c(CCC(=O)NC(C)c2ccccc2)c1C (stereo not given)	none (no result: AMA1 RON2 block, Pf growth 48h, NS1 function inh, Pf growth 96h)
COc1ccc(C2C(C(=O)Nc3cc(OC)c(OC)c(OC)c3)c3ccccc3C(=O)N2C)cc1OC (stereo not given)	Pf growth 48h 11.7µM (no result: NS1 function inh)
NC(=O)c1ccc(SCC(=O)OCC(=O)NCc2ccco2)c([N+](=O)[O-])c1	none (no result: NS1 function inh)
CCC(C)NC(=S)N(Cc1cc2cc(C)ccc2n2nnnc12)CC(C)(C)NC(C)C (stereo not given)	Pf growth 48h inconclusive
CCC1CN(C(=O)N2CCC(C(=O)NCc3ccccc3OC)CC2)c2cc(C)ccc2O1 (stereo not given)	Pf growth 48h inconclusive, Pf growth 96h inconclusive
Cc1ccc(C(=O)N(Cc2ccc(N(C)C)cc2)CC2CCCO2)cc1 (stereo not given)	none (no result: AMA1 RON2 block, Pf growth 48h, NS1 function inh, Pf growth 96h)
Cc1c(C(=O)N(Cc2ccc(N(C)C)cc2)CC2CCCO2)oc2ccc(Cl)cc12 (stereo not given)	none (no result: AMA1 RON2 block, Pf growth 48h, NS1 function inh, Pf growth 96h)
CCC(=O)NC(c1ccc(C)cc1)c1ccc2cccnc2c1O (stereo not given)	Pf growth 48h 4.65µM
Cc1ccc(S(=O)(=O)N(C)C)cc1NC(=O)c1cc(C(C)(C)C)nn1Cc1ccccc1	Pf growth 48h inconclusive, Pf growth 96h 7.38µM
CC(=O)C1=C(C)NC(=O)CC1c1ccc(Br)cc1 (stereo not given)	none (no result: NS1 function inh)
CCCc1ccc(OCc2ccc(C(=O)N3CCN(c4ccccn4)CC3)o2)c(OC)c1	Pf growth 48h 13.1µM
CCN(Cc1ccccc1)C(c1cccc(C#N)c1)c1nnnn1C(C)(C)C (stereo not given)	Pf growth 48h 10.4µM, Pf growth 96h inconclusive
COc1ccccc1Nc1sc(C(=O)c2ccc3c(c2)OCO3)c(N)c1S(=O)(=O)c1ccccc1	none (no result: AMA1 RON2 block, Pf growth 48h, NS1 function inh, Pf growth 96h)
CC(C)(C)n1nnnc1CN(Cc1ccc(F)cc1)Cc1ccco1	Pf growth 48h inconclusive, Pf growth 96h inconclusive
COc1ccc(C2C(C(=O)Nc3cc(C)on3)c3ccccc3C(=O)N2C)cc1 (stereo not given)	Pf growth 48h inconclusive
CN(C)CCCOC(=O)c1cc2ccccc2o1	Pf growth 48h 2.62µM, Sm TGR inh inconclusive, Pf growth 96h inconclusive
COc1ccc(NC(=O)c2cc(-c3cc(C)cc(C)c3O)n[nH]2)cc1Cl	Pf growth 48h 9.28µM, Pf growth 96h inconclusive
CCc1ccccc1NC(=O)CSc1ncc(S(=O)(=O)c2ccc(C(C)C)cc2)c(N)n1	none (no result: AMA1 RON2 block, Pf growth 48h, NS1 function inh, Pf growth 96h)
CCC1CN(C(=O)N2CCC(C(=O)NCc3ccccc3OC)CC2)c2ccccc2O1 (stereo not given)	Pf growth 48h inconclusive, Pf growth 96h 13.1µM
CCC(Sc1ncccc1C(=O)OCCN1CCCC1=O)C(=O)NCc1ccco1 (stereo not given)	Pf growth 48h inconclusive, NS1 function inh inconclusive, Sm TGR inh 44.7µM, Pf growth 96h inconclusive
CC1(c2nnnn2Cc2ccccc2)CCC(=O)N1Cc1ccc(F)cc1 (stereo not given)	none (no result: Pf growth 48h, NS1 function inh, Sm TGR inh, Pf growth 96h)
COc1ccc(CCNC(=O)c2cc(-c3cc(C)cc(C)c3O)n[nH]2)cc1OC	Pf growth 48h inconclusive, Pf growth 96h inconclusive
CCCC(=O)NC(c1ccc(C(C)C)cc1)c1ccc2cccnc2c1O (stereo not given)	Pf growth 48h 1.47µM, Pf growth 96h 14.7µM
COc1cccc(CN(Cc2ccco2)C(c2ccc(F)cc2)c2nnnn2C(C)(C)C)c1 (stereo not given)	Pf growth 48h 1.65µM, Sm TGR inh 50.1µM, Pf growth 96h inconclusive
CN(C)c1ccc(CN(CC2CCCO2)C(=O)c2cc3ccccc3o2)cc1 (stereo not given)	AMA1 RON2 block 15.8µM, Pf growth 96h inconclusive (no result: NS1 function inh)
COc1cccc(NC(=O)C2CCN(S(=O)(=O)c3ccc(N4CCCC4=O)cc3)CC2)c1	none (no result: Pf growth 48h, NS1 function inh, Sm TGR inh, Pf growth 96h)
Cc1sc2ncnc(SC(C)C(=O)N3c4ccccc4Sc4ccccc43)c2c1C (stereo not given)	Pf growth 48h 1.65µM, Pf growth 96h 7.38µM
CC(C)N(CCO)Cc1nc(C(c2ccccc2)c2ccccc2)no1	Pf growth 48h inconclusive, Pf growth 96h 9.28µM
O=C(NCc1ccc(Cl)cc1)C1CCN(S(=O)(=O)c2ccc3c(c2)CCCN3C(=O)C2CCC2)CC1	none (no result: AMA1 RON2 block, Pf growth 48h, NS1 function inh, Pf growth 96h)
Cc1cc(CC(C)CC(C)(C)C)n(O)c(=O)c1 (stereo not given)	Pf growth 48h 4.78µM, Pf growth 96h 3.01µM (no result: AMA1 RON2 block, NS1 function inh, Sm TGR inh)
CCCc1ccc(OCc2ccc(C(=O)N3CCCC3)o2)cc1	Pf growth 48h 10.4µM
O=C(Cn1c(=O)nc(-c2ccccc2)c2ccccc21)Nc1cccc(C(F)(F)F)c1	none (no result: AMA1 RON2 block, Pf growth 48h, NS1 function inh, Pf growth 96h)
CCCCC(=O)Nc1ccc(OCc2cc(=O)n3c(C)csc3n2)cc1	none (no result: AMA1 RON2 block, Pf growth 48h, NS1 function inh, Pf growth 96h)
CCN(Cc1ccccc1)C(c1ccc(C(F)(F)F)cc1)c1nnnn1C(C)(C)C (stereo not given)	none (no result: Pf growth 48h, NS1 function inh, Sm TGR inh, Pf growth 96h)
O=C(CCc1ccccc1)OCC(=O)c1ccc([N+](=O)[O-])cc1	Pf growth 96h 11.7µM (no result: NS1 function inh)
COc1ccc(NC(=O)CNC(c2ccccc2)c2ccccc2)cc1Cl	none
COc1ccc(S(=O)(=O)N2CCOCC2)cc1NC(=O)COC(=O)CCS(=O)(=O)c1ccc(C)cc1	none (no result: Pf growth 48h, NS1 function inh, Sm TGR inh, Pf growth 96h)
Cc1c(C(=O)N(Cc2ccc(N(C)C)cc2)CC2CCCO2)oc2ccccc12 (stereo not given)	AMA1 RON2 block inconclusive, Pf growth 96h 4.15µM
Cc1ccc(S(=O)(=O)N(CC(=O)NCc2ccncc2)Cc2ccc(F)cc2)cc1	none
CC(C)n1c(C(O)c2ccc3c(c2)OCO3)nc2ccccc21 (stereo not given)	Pf growth 48h 9.28µM
O=C(NCc1ccc(Cl)cc1)C1CCN(S(=O)(=O)c2ccc(N3CCCC3=O)cc2)CC1	Pf growth 96h 13.1µM
CC(C)(C)OC(=O)CC12CCCCC1NC(=O)O2 (stereo not given)	none
